VCAM1 TNFa inh: reduces TNF alpha induced VCAM1 expression in HUVEC; HUVEC TNFa-induced VCAM-1 immunofluorescence, high-content imaging; inhibition, % at 2 µM; 95,000 compounds, 0.48% hits;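 active = inhibition above the batch mean plus 3 SD, with images confirmed as a hit by eye, cut at about 37% in these data; inconclusive = inhibition above that limit but hit not confirmed in images; inactive = inhibition not above that limit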
E-sel TNF inh: TNF alpha driven E-selectin expression inhibition | inhibition, % at 2 µM | 120,000 compounds, 0.71% hits | HUVEC TNFa-induced E-selectin immunofluorescence, high content | AID 1246;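 active = inhibition above the batch mean plus 3 SD, and confirmed as a hit on visual image review, cut at about 43% in these data; inconclusive = passes the inhibition cutoff but fails visual image review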
NFkB transloc inh: blocks IL-1B driven NFkB nuclear translocation in HUVEC cells; AID 796; HUVEC IL-1B NFkB p65 nuclear translocation imaging; inhibition, % at 2 µM; 94,000 compounds, 0.43% hits;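 active = inhibition above about 30% together with a positive call from visual inspection of the well image, limit read from the data; inconclusive = inhibition above a set limit but visual check negative; inactive = inhibition not above a set limit, visual check negative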;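 note: nuclear over cytoplasmic p65 intensity ratio measured by imaging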
HUVEC tox TNFa: toxic to HUVEC cells under TNF alpha stimulation; HUVEC TNFalpha-stimulated, Hoechst cell count, imaging; cell count reduction, % at 2 µM; 93,000 compounds, 0.17% hits;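 active = cell count reduction exceeding the screen mean by over 5 SD, scaled to untreated wells per plate, cut at about 78% in these data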;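 note: cells counted after 24 h of TNF alpha exposure following the 1 h pretreatment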
HUVEC tox IL1B: toxic to HUVEC cells under IL-1B stimulation. cell count reduction, % at 2 µM. 94,000 compounds, 0.41% hits. HUVEC cell count loss, Hoechst imaging, IL-1B stimulated. AID 845;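 active = cell count reduction more than 3 SD above the screen-wide mean, cut at about 70% in these data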
IL1B NFkB pot: enhances IL-1B driven NFkB nuclear translocation; HUVEC IL-1B NFkB p65 nuclear translocation imaging; 94,000 compounds, 0.3% hits; activation, % at 2 µM;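 active = activation above 40%, about the mean plus 3 SD, also judged a hit on visual image review; inconclusive = activation above 40% but not a hit on visual review; inactive = activation not above 40% and no visual hit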;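 note: percent activation is computed from the nuclear over cytoplasmic p65 intensity ratio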
Each line names hits and unclear results; the compound was inactive in the other large screens. A selection: hits, their analogues and other compounds. The true share with any hit is near 1.8%.

CCCc1c(O)nc(SCCN(CC)CC)[nH]c1=O	NFkB transloc inh 32.3, HUVEC tox IL1B 89.4
CCSc1nnc(Cc2cc(=O)[nH]c(=O)[nH]2)n1-c1cc(C)ccc1C	none
CC(C(=O)NC1C(=O)N2C(C(=O)O)=C(CSc3nnnn3C)CSC12)n1cc(Cl)cn1 (centres undefined)	none (no result: VCAM1 TNFa inh, NFkB transloc inh, HUVEC tox TNFa, HUVEC tox IL1B, IL1B NFkB pot)
COc1ccccc1C(=O)Nc1nnn(C)n1	HUVEC tox TNFa 78.3 (no result: E-sel TNF inh)
CCn1cc(C(=O)OCc2ccc(F)cc2)c(=O)c2ccc(C)nc21	HUVEC tox IL1B 86.3
CCC(=O)Nc1ccc(S(=O)(=O)N2CCCCC2)cc1OC	none
COc1ccc(/C(O)=C2\C(=O)C(=O)N(CCN3CCOCC3)C2c2ccccc2OC)cc1 (centres undefined)	none (no result: VCAM1 TNFa inh, NFkB transloc inh, HUVEC tox TNFa, HUVEC tox IL1B, IL1B NFkB pot)
CS(=O)(=O)Nc1ccc2c(c1)C(=O)OC2	IL1B NFkB pot 57
CCOC(=O)C1CCCN(C(=O)Nc2ccccc2)C1 (centres undefined)	none
CCc1cccc(CC)c1NC(=O)COC(=O)c1cccc(-c2ccc(OC(C)=O)cc2)c1	E-sel TNF inh 74 (no result: VCAM1 TNFa inh, NFkB transloc inh, HUVEC tox TNFa, HUVEC tox IL1B, IL1B NFkB pot)
COc1ccc(OC)c(C2CC(=O)c3c([nH]c(C(=O)OC(C)C)c3C)C2)c1 (centres undefined)	VCAM1 TNFa inh 41.2
CN1CCc2nc(SCc3ccc(C(C)(C)C)cc3)c(C#N)cc2C1	none
O=C(CCC(=O)N(CC(=O)NC1CCCC1)C1CCCC1)Nc1ccccn1	IL1B NFkB pot 127
O=C1/C(=C/c2cccc(F)c2)CSc2sccc21	none
COc1ccc(C(=O)/C=C/C(=O)N(Cc2ccc3c(c2)OCO3)C(C(=O)NC2CCCCC2)c2ccncc2)c(O)c1 (centres undefined)	none (no result: VCAM1 TNFa inh, NFkB transloc inh, HUVEC tox TNFa, HUVEC tox IL1B, IL1B NFkB pot)
Cc1cc(=O)oc2cc(OCC(=O)OCC(=O)NCc3ccc4c(c3)OCO4)ccc12	E-sel TNF inh 70.8
CCCC(=O)c1ccc(N2CCOCC2)c(F)c1	none
CC(=O)OCCCN1c2ccccc2Nc2nnc(-c3ccccc3)cc21	none
O=C(CCN(CCO)Cc1ccccc1)Nc1ccc(Br)cc1	none
N#Cc1c(SCC(N)=O)nc2c(c1-c1ccc(OCc3ccccc3)cc1)CCCC2	HUVEC tox IL1B 85.5
CN1CCN(S(=O)(=O)c2ccc(NC(=O)c3ccc(F)cc3)cc2)CC1	E-sel TNF inh 100.0
COc1ccc(C2CC(=O)C=C(NCCC(C)C)C2)cc1 (centres undefined)	IL1B NFkB pot 51.7
Cc1ccc(-c2cc(N)n[nH]2)cc1	none
O=C(CSc1ncccn1)NCc1ccccc1Cl	E-sel TNF inh 60
Cc1cc(C)c2nc(C(F)(F)F)nc(NCCCN3CCCC3=O)c2c1	NFkB transloc inh 30.9
Cc1cc(C)c2c(=O)[nH]c(SCC(=O)NCc3ccccc3)nc2n1	NFkB transloc inh 45.8
O=c1cc(-c2ccc(F)cc2)oc2ccccc12	E-sel TNF inh 44.1
COc1ccc([N+](=O)[O-])cc1COc1ccc2c(-c3ccccc3)cc(=O)oc2c1	HUVEC tox IL1B 70.0
Cc1c(N=C/C=C2\N(C)c3ccccc3C2(C)C)c(=O)n(-c2ccccc2)n1C	E-sel TNF inh 63
Cc1ccccc1S(=O)(=O)c1c(C)cc(-c2ccccc2)[nH]c1=O	none
Fc1ccccc1C(c1nnnn1C1CCCC1)N1CCN(Cc2ccccc2)CC1 (centres undefined)	NFkB transloc inh 77.3, HUVEC tox IL1B 88.2
O=S(=O)(NCCN1CCOCC1)c1ccc2c(c1)OCCO2	none (no result: VCAM1 TNFa inh, NFkB transloc inh, HUVEC tox TNFa, HUVEC tox IL1B, IL1B NFkB pot)
COc1ccc(-c2nc3c(n2O)CCC/C3=N\O)cc1	none
CC1C/C(=C/c2cccn2C)C(=O)/C(=C/c2cccn2C)C1 (centres undefined)	none
COc1cc(C(=O)N2CCN(c3cc(Cl)ccc3Cl)CC2)cc(OC)c1OC	VCAM1 TNFa inh 57.5 (no result: E-sel TNF inh)
Cc1nc2c(n1O)CCC/C2=N\O	IL1B NFkB pot 49
COC(=O)C1=C(C)OC(N)=C(C#N)C1c1ccc(OC)c(OC)c1OC (centres undefined)	none
COc1ccc(CCNC(=S)NC2CCN(Cc3ccccc3)CC2)cc1	none (no result: VCAM1 TNFa inh, NFkB transloc inh, HUVEC tox TNFa, HUVEC tox IL1B, IL1B NFkB pot)
COc1ccc(-c2cc(C(F)(F)F)n3nc(C(=O)Nc4cc(C)on4)cc3n2)cc1OC	VCAM1 TNFa inh 95
COCCNC(=O)c1ccc(CN2CCOCC2)cc1	none
O=C(NC1CCCC1)C(c1ccccc1)N(C(=O)c1ccno1)c1cccnc1 (centres undefined)	none
Cc1cc(C)n(-c2nc(Nc3ccccc3)nc(-n3nc(C)cc3C)n2)n1	none
C/C(=N\NC(=O)CN(c1ccccc1Br)S(C)(=O)=O)c1ccc2c(c1)OCCO2	E-sel TNF inh 66 (no result: VCAM1 TNFa inh, NFkB transloc inh, HUVEC tox TNFa, HUVEC tox IL1B, IL1B NFkB pot)
COCc1cc(C)c2c(N)c(C#N)sc2n1	NFkB transloc inh 30.6
CSCCC(NS(=O)(=O)c1ccccc1F)C(=O)OCc1ccccc1Cl (centres undefined)	none (no result: VCAM1 TNFa inh, NFkB transloc inh, HUVEC tox TNFa, HUVEC tox IL1B, IL1B NFkB pot)
O=C(Nc1ccc(F)cc1F)c1ccc(COc2c(F)c(F)cc(F)c2F)o1	HUVEC tox IL1B 88.7, IL1B NFkB pot 43.4
CC(=O)C1=C(C)OC(N)=C(C#N)C1c1cc2cc(C)c(C)cc2nc1Cl (centres undefined)	IL1B NFkB pot 43
Cc1ccc(-n2nnc3c(SCC(=O)N4CCN(c5ccccc5)CC4)ncnc32)cc1	VCAM1 TNFa inh 92.2
COC(=O)c1ccccc1NC(=O)Cn1c(-c2nonc2N)nc2ccccc21	VCAM1 TNFa inh 78.7
CCOC(=O)/C=C/C(=O)OCC(=O)Nc1ccc(Cl)cc1Cl	none (no result: VCAM1 TNFa inh, NFkB transloc inh, HUVEC tox TNFa, HUVEC tox IL1B, IL1B NFkB pot)
COc1ccccc1C(=O)NCCN1CCN(C(=O)c2ccccc2OC)CC1	E-sel TNF inh 100.0
CCCC[n+]1ccn(-c2nc3ccccc3nc2[N-]S(=O)(=O)c2ccc(C)cc2)c1	none
CCCC(C)c1nnc(NC(=O)C2CCCO2)s1 (centres undefined)	none
CCOC(=O)c1nnc(-c2ccc(C)cc2)nc1Oc1ccc(Cl)cc1Cl	E-sel TNF inh 63
COc1cc(C(=O)N2CCN(c3cccc(C)c3C)CC2)cc(OC)c1OC	none (no result: E-sel TNF inh)
O=C(Oc1ccc(F)cc1C(=O)/C=C/c1cccs1)c1cccc([N+](=O)[O-])c1	NFkB transloc inh 31
Fc1cccc(CN2CCN(c3nc4nonc4nc3NC3CC3)CC2)c1	none (no result: VCAM1 TNFa inh, NFkB transloc inh, HUVEC tox TNFa, HUVEC tox IL1B, IL1B NFkB pot)
Cc1ccc(S(=O)(=O)N2CCOCC2)cc1NC(=O)Cn1ccsc1=N	IL1B NFkB pot 40
CC(C)CC(=O)NS(=O)(=O)c1ccc(NS(C)(=O)=O)cc1	none (no result: VCAM1 TNFa inh, NFkB transloc inh, HUVEC tox TNFa, HUVEC tox IL1B, IL1B NFkB pot)
COc1cc(S(=O)(=O)N2CCCCC2)ccc1NC(=O)c1ccccc1Cl	NFkB transloc inh 46.9
Clc1ccc(-c2nnc(-c3ccco3)o2)cc1	E-sel TNF inh 77.0
COc1ccc(CNC(=O)c2ccc(NC(=O)CC3SC(N4CCCC4)=NC3=O)cc2)cc1 (centres undefined)	none
Cc1nnc(SCc2ccon2)n1-c1ccccc1	none
CCOc1cc(/C=N\NC(=O)Cc2ccccc2)ccc1OCC(=O)Nc1ccc(C)c(C)c1	VCAM1 TNFa inh 52
CNS(=O)(=O)c1cnccc1N1CCN(c2cccc(C(F)(F)F)c2)CC1	none
Cc1ccc(NC2=NC3(CCCCC3)N=C(N)N2)c(C)c1	NFkB transloc inh 96.9
CCCCC[n+]1ccn(-c2nc3ccccc3nc2[N-]S(=O)(=O)c2ccc(C)cc2)c1	NFkB transloc inh 98, HUVEC tox IL1B 82

Assay outcomes (PubChem)
